Data published in the supplement of paper PMC10127200.
Where a name gives a salt, the structure may show the parent alone.

How the values were obtained:
Test in all cases: Euclidean distance of Cell Painting phenotypic profile (signed KS, 77 features) to DMSO centroid (dimensionless distance); 5 or 10 uM (library dependent); higher = stronger phenotypic change vs DMSO (phenoactivity)
Conditions in all cases: 48 h
[1] = test system: 786-O
Method in brief: (§1)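 Harmony extracted 77 features from 20X confocal images (9 fields/well) of stained cells, scoring each as a signed Kolmogorov-Smirnov statistic against same-plate vehicle wells. The cells, five cancer lines and a healthy fibroblast line, had received library compounds for 48 h at 10 or 5 uM depending on library, with 0.1% DMSO final. Phenoactivity is the Euclidean distance from each plate-position-corrected, correlation-weighted, top-dose replicate-averaged profile to the median vehicle profile.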

[2] = test system: A549
Method in brief: as §1

[3] = test system: DU145
Method in brief: as §1

[4] = test system: FB
Method in brief: as §1

[5] = test system: HEPG2
Method in brief: as §1

[6] = test system: OVCAR4
Method in brief: as §1

| Structure (SMILES) | Euclidean distance [1] | Euclidean distance [2] | Euclidean distance [3] | Euclidean distance [4] | Euclidean distance [5] | Euclidean distance [6] |
| --- | --- | --- | --- | --- | --- | --- |
| CC(=O)OCC(=O)[C@@]1(O)CC[C@H]2[C@@H]3CCC4=CC(=O)CC[C@]4(C)[C@H]3C(=O)C[C@@]21C [Cortisone acetate] | 1.03 | 0.746 | 1.1 | 1.06 | 0.755 | 1.67 |
| NC12CC3CC(CC(C3)C1)C2 [Amantadine HCl] | 1.14 | 0.94 | 1.01 | 0.961 | 0.485 | 0.875 |
| O=C(O)CCCc1cc2cc(Cl)ccc2n1S(=O)(=O)c1ccc2ncsc2c1 [Lanifibranor(IVA-337)] | 0.7 | 0.787 | 0.862 | 0.874 | 0.544 | 1.53 |
| COc1cccc2c1C(=O)c1c(O)c3c(c(O)c1C2=O)C[C@@](O)(C(=O)CO)C[C@@H]3O[C@H]1C[C@H](N)[C@H](O)[C@H](C)O1 [Doxorubicin (Adriamycin)] | 4.79 | 5.36 | 4.79 | 5.17 | 4.55 | 5 |
| COC(=O)/C=C/C(=O)OCCN1C(=O)CCC1=O [Diroximel Fumarete] | 0.82 | 0.396 | 1.17 | 1.24 | 0.611 | 0.814 |
| C#CCC(Cc1cnc2nc(N)nc(N)c2n1)c1ccc(C(=O)N[C@@H](CCC(=O)O)C(=O)O)cc1 (some centres not stated) [Pralatrexate] | 1.51 | 2.98 | 0.922 | 1.25 | 1.73 | 2.44 |
| CC[C@H]1OC(=O)[C@H](C)[C@@H](O[C@H]2C[C@@](C)(OC)[C@@H](O)[C@H](C)O2)[C@H](C)[C@@H](O[C@@H]2O[C@H](C)C[C@H](N(C)C)[C@H]2O)[C@](C)(O)C[C@@H](C)CN[C@H](C)[C@@H](O)[C@]1(C)O [Azathramycin] | 1.51 | 0.559 | 0.734 | 0.693 | 1.08 | 0.873 |
| C[C@H](CCC(=O)O)[C@H]1CC[C@H]2[C@@H]3CC[C@@H]4C[C@H](O)CC[C@]4(C)[C@H]3C[C@H](O)[C@]12C [Deoxycholic acid] | 0.886 | 0.94 | 0.997 | 0.74 | 0.87 | 1.36 |
| C[C@H]1[C@H](C)CC[C@]2(C(=O)O)CC[C@]3(C)C(=CC[C@@H]4[C@@]5(C)C[C@@H](O)[C@H](O)[C@@](C)(CO)[C@@H]5[C@H](O)C[C@]43C)[C@H]12 [Madecassic acid] | 0.661 | 0.291 | 0.775 | 0.741 | 0.461 | 0.968 |
| Nc1c(CC(=O)O)cccc1C(=O)c1ccccc1 [Amfenac Sodium Monohydrate] | 1.3 | 0.843 | 0.909 | 1.46 | 0.424 | 1.11 |
| O=C(c1ccc(F)cc1)N1CCC[C@H](c2nc(-c3ccc(F)cc3)no2)C1 | 1.35 | 0.726 | 0.856 | 1.17 | 0.656 | 0.832 |
| N=C1CCCN1Cc1[nH]c(=O)[nH]c(=O)c1Cl.O=c1[nH]c(=O)n([C@H]2C[C@H](O)[C@@H](CO)O2)cc1C(F)(F)F | 3.51 | 3.48 | 3.37 | 1.25 | 3 | 3.04 |
| CCOc1ccc2c(-c3cccc(F)c3)nn(CC(=O)N(C)c3ccc4nc(C)oc4c3)c(=O)c2c1 | 1.05 | 0.995 | 1.36 | 0.808 | 0.431 | 0.932 |
| O=C(O[C@@H]1Cc2c(O)cc(O)cc2O[C@@H]1c1cc(O)c(O)c(O)c1)c1cc(O)c(O)c(O)c1 [(-)-Epigallocatechin Gallate] | 0.998 | 0.875 | 1.33 | 1.39 | 1.17 | 0.757 |
| CN(C)c1cc(CNCC(C)(C)C)c(O)c2c1C[C@H]1C[C@H]3[C@H](N(C)C)C(O)=C(C(N)=O)C(=O)[C@@]3(O)C(O)=C1C2=O [Omadacycline tosylate] | 1.25 | 0.879 | 1.21 | 1.14 | 0.757 | 1.46 |
| COc1ccc2cc1Oc1ccc(cc1)C[C@H]1c3cc(c(OC)cc3CCN1C)Oc1c(O)c(OC)cc3c1[C@H](C2)N(C)CC3 [Fangchinoline] | 4.67 | 4.12 | 3.78 | 4.61 | 5.01 | 4.4 |
| O=c1c(-c2ccc(O)cc2)coc2cc(O)ccc12 [Daidzein] | 0.746 | 0.736 | 0.716 | 0.782 | 0.606 | 1.13 |
| CN[C@@H](C)C(=O)N[C@H]1CN(C(=O)CC(C)C)CC[C@H]2CC[C@@H](C(=O)NC(c3ccccc3)c3ccccc3)N2C1=O | 1.44 | 1.35 | 0.871 | 0.766 | 0.91 | 1.24 |
| CN(C)[C@@H]1C(O)=C(C(N)=O)C(=O)[C@@]2(O)C(O)=C3C(=O)c4c(O)ccc(Cl)c4[C@@](C)(O)[C@H]3C[C@@H]12 [Chlortetracycline HCl] | 1.45 | 0.912 | 1.04 | 0.904 | 0.464 | 1.05 |
| CC/C(=C(\c1ccccc1)c1ccc(OCCN(C)C)cc1)c1ccccc1 [Tamoxifen Citrate] | 1.05 | 2.39 | 1.36 | 1.45 | 1.5 | 1.36 |
| CC(C)CC(=O)Nc1cncc(-c2ccc3[nH]nc(-c4nc5cncc(-c6cccc(F)c6)c5[nH]4)c3c2)c1 | 5.07 | 2.79 | 4.73 | 4.58 | 4.73 | 3.42 |
| Cc1ccc(NC(=O)c2cccc(C(C)(C)C#N)c2)cc1Nc1ccc2ncn(C)c(=O)c2c1 | 1.3 | 2.03 | 1.98 | 3.42 | 1.53 | 0.804 |
| CCCCOc1cc(C(=O)NCCN(CC)CC)c2ccccc2n1 [Cinchocaine] | 0.885 | 1.28 | 0.93 | 1.03 | 1.47 | 1.21 |
| CCCNC(C)C(=O)Nc1ccccc1C (configuration not stated) [Prilocaine] | 1.25 | 0.85 | 0.708 | 1.93 | 0.648 | 0.974 |

| Structure (SMILES) | Euclidean distance [1] | Euclidean distance [2] | Euclidean distance [3] | Euclidean distance [4] | Euclidean distance [5] | Euclidean distance [6] |
| --- | --- | --- | --- | --- | --- | --- |
| CCOC(=O)C1=C(N)Oc2ccc(Br)cc2C1C(C#N)C(=O)OCC (configuration not stated) | 0.871 | 1.18 | 1.12 | 1.03 | 1.03 | 0.791 |
| CC1=NN(c2ccc(C)c(C)c2)C(=O)/C1=N\Nc1cccc(-c2cccc(C(=O)O)c2)c1O [Eltrombopag Olamine] | 1.58 | 1.04 | 1.13 | 2.4 | 1.69 | 1.49 |
| Cc1cc(Nc2ccc(NC(=O)c3ccc(Nc4ccnc5ccccc45)cc3)cc2)nc(N)n1 | 1.66 | 3.02 | 1.42 | 5.18 | 0.532 | 3.29 |
| CC(C)(C)Cn1c(N)nc2ccc(-c3[nH]c(C(C)(C)C)nc3-c3ccc(F)cc3)nc21 | 4.34 | 2.69 | 2.57 | 3.56 | 4.51 | 3.76 |
| CCCOc1ccc2c(c1)CC[C@@H]1[C@@H]2CC[C@]2(C)[C@@H](OC)CC[C@@H]12 [Promestriene] | 1.13 | 0.797 | 0.94 | 1.24 | 0.764 | 1.01 |
| CCc1cc(C(N)=S)ccn1 [Ethionamide] | 1.19 | 0.608 | 1.03 | 0.853 | 2.13 | 1.4 |
| CNC(=C[N+](=O)[O-])NCCSCc1csc(CN(C)C)n1 [Nizatidine] | 1.68 | 1.53 | 2.02 | 0.759 | 1.7 | 1.18 |
| CCCCC1=NC2(CCCC2)C(=O)N1Cc1ccc(-c2ccccc2-c2nnn[nH]2)cc1 [Irbesartan] | 1.03 | 0.928 | 0.351 | 0.966 | 0.777 | 1.79 |
| Oc1ccc([C@H]2COc3cc(O)ccc3C2)cc1 [Equol] | 1.09 | 1.52 | 1.04 | 1.35 | 0.768 | 1.72 |
| CO[C@@]1(NC(=O)C(C(=O)O)c2ccc(O)cc2)C(=O)N2C(C(=O)O)=C(CSc3nnnn3C)CO[C@@H]21 (some centres not stated) [Latamoxef sodium] | 1.53 | 0.777 | 1.09 | 0.907 | 0.797 | 1.39 |
| COc1ccnc(C[S+]([O-])c2nc3cc(OC(F)F)ccc3[nH]2)c1OC (configuration not stated) [Pantoprazole sodium] | 0.766 | 0.778 | 1.1 | 1.01 | 1.03 | 0.752 |
| CN[C@@H]1[C@@H](O[C@H]2O[C@H](CO)[C@@H](N)[C@H](O)[C@H]2O)OC2C[C@@H](N)[C@@H](O[C@H]3[C@H](O)[C@@H](O)[C@H](N)C[C@@H]3N)OC2[C@@H]1O (some centres not stated) [Apramycin Sulfate] | 1.51 | 0.794 | 0.965 | 1.27 | 0.895 | 1.19 |
| Cn1cnc([N+](=O)[O-])c1Sc1ncnc2[nH]cnc12 [Azathioprine] | 0.644 | 0.642 | 1.33 | 1.04 | 2.09 | 0.817 |
| Nc1ccccc1NC(=O)c1ccc(CNc2nccc(-c3cccnc3)n2)cc1 [Mocetinostat (MGCD0103)] | 3.18 | 3.33 | 2.95 | 3.48 | 3.36 | 3.38 |
| CN1CCC[C@@H]1CCO[C@](C)(c1ccccc1)c1ccc(Cl)cc1 [Clemastine Fumarate] | 1.5 | 1.22 | 1.59 | 1.96 | 2.11 | 1.18 |
| c1cn2cc(-c3ccc4cn[nH]c4c3)nc(Nc3ccc(N4CCOCC4)cc3)c2n1 [Entospletinib (GS-9973)] | 2.51 | 2.15 | 2.1 | 0.923 | 0.994 | 1.42 |
| CC1=NN(c2ccccc2)C(=O)C1 [Edaravone] | 1.25 | 1.04 | 0.819 | 0.807 | 1.31 | 1.02 |
| CC(C)[C@H](C(=O)Nc1ccc(C(=O)NO)cc1)c1ccccc1 | 3.25 | 4.55 | 3.1 | 4.34 | 4.16 | 3.22 |
| COC(=O)c1cc(OC)c2c(c1-c1c(C(=O)OC)cc(OC)c3c1OCO3)OCO2 [Bifendate] | 1.36 | 1.51 | 0.627 | 1.22 | 0.392 | 1.35 |
| CC[C@H]1OC(=O)C[C@@H](O)[C@H](C)[C@@H](O[C@@H]2O[C@H](C)[C@@H](O)[C@H](N(C)C)[C@H]2O)[C@@H](CCN2C[C@H](C)C[C@H](C)C2)C[C@@H](C)C(=O)/C=C/C(C)=C/[C@@H]1CO[C@@H]1O[C@H](C)[C@@H](O)[C@@H](OC)[C@H]1OC [Tilmicosin] | 0.767 | 0.579 | 0.777 | 0.841 | 1.09 | 0.801 |
| CC(C)CC(=O)Nc1n[nH]c2c1CN(C(=O)C1CCN(C)CC1)C2(C)C | 3.52 | 3 | 2.9 | 2.96 | 2.82 | 4.04 |
| O=C(O)/C=C/c1ccc(Cn2ccnc2)cc1 [Ozagrel sodium] | 1.06 | 1.08 | 1.01 | 1.07 | 1.03 | 0.564 |
| C[C@@H](c1nc(-c2ccc(C#N)cc2)cs1)[C@](O)(Cn1cncn1)c1cc(F)ccc1F [Isavuconazole] | 1 | 1.45 | 1.02 | 0.654 | 1.55 | 1.43 |
